Screens from PubChem BioAssay.
A selection: hits, their analogues and other compounds. The true share with any hit is near 6.7%.
Pf Dd2 growth – P. falciparum Dd2 growth inhibitors, primary screen, SYBR Green fluorescence, single dose replicates; activity change, % at 10 µM; actives 2.3% (n = 94,000); AID 1159554, 2015; 72 h; stronger effect = lower value; in the data active = activity change below about -80%
C diff HTS – C. difficile growth inhibitors, primary screen, HTS | Clostridium difficile clinical isolate growth, OD600, 24 h; stronger effect = lower value | growth activity, negative = inhibition, % at 16 µg/mL (by protocol) | actives 0.25% (n = 86,000);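 active = mean growth activity at or below -80% and every replicate also at or below -80%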;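 also: 0% = DMSO wells and -100% = levofloxacin 16 µg/mL wells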
Tcruzi prolif – T. cruzi intracellular proliferation inhibitors, primary screen, cell-based, beta-gal Tulahuen parasites, NIH3T3 host, luminescence; T. cruzi beta-gal in NIH3T3, GalScreen luminescence, 90 h; inhibition, % at 8.34 µM; actives 5.9% (n = 77,000); AID 624255, 2012;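 active = mean inhibition above about 93%, with at least 55% of replicates each passing it, limit read from the data, passing the limit was not always enough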
The depositor's hits bear a star; ! = a repeat was not active.

`CC(C)NC(=O)Nc1ccc2c(c1)CC(=O)N([C@H](C)CO)C[C@H](C)[C@@H](CN(C)C)O2` gave Pf Dd2 growth 1.1, C diff HTS 2.5 and Tcruzi prolif 4.1.
Screening COc1cccc(C#Cc2ccc3c(c2)O[C@H](CN(C)C(C)=O)[C@H](C)CN([C@H](C)CO)S3(=O)=O)c1 returned Pf Dd2 growth -54.6, C diff HTS -14.6 and Tcruzi prolif 63.2.
Screening Cc1ccc(S(=O)(=O)N2CC[C@@H]3[C@H](CO)Nc4ccc(-c5ccc(C#N)cc5)cc4[C@@H]32)cc1 returned Pf Dd2 growth -3.9, C diff HTS 4.9 and Tcruzi prolif 23.3.
Screening C[C@@H]1CCCCO[C@@H](CN(C)Cc2ccc(C(=O)Nc3ccccc3N)cc2)[C@@H](C)CN([C@H](C)CO)C(=O)c2cc(NC(=O)Nc3ccc(C(F)(F)F)cc3)ccc2O1 returned Pf Dd2 growth -82.8* and C diff HTS 47.2.
`COc1cccc(-c2ccc3c(c2)[C@@H]2[C@@H](CCN2S(=O)(=O)c2ccccc2C)[C@@H](CO)N3)c1` gave Pf Dd2 growth -49.4, C diff HTS 7.5 and Tcruzi prolif 62.3.
C[C@H]1CCCCO[C@H](CN(C)S(=O)(=O)c2ccc(F)cc2)[C@@H](C)CN([C@@H](C)CO)C(=O)c2cc(NC(=O)C3CCCCC3)ccc2O1 was read as Pf Dd2 growth -77.2, C diff HTS -0.4 and Tcruzi prolif 86.4.
Screening O=C(Nc1ccccc1)N1CCCCN2[C@@H](CO)[C@H](c3ccc(C#Cc4ccccn4)cc3)[C@@H]2C1 returned Pf Dd2 growth -69.8, C diff HTS -3.4 and Tcruzi prolif 71.8.
For COc1ccc(S(=O)(=O)Nc2cccc3c2O[C@H](CN(C)Cc2ccc(C(=O)Nc4ccccc4N)cc2)[C@@H](C)CN([C@H](C)CO)C3=O)cc1 the results were Pf Dd2 growth -31.2, C diff HTS -2.9 and Tcruzi prolif 83.8.
`Cc1noc(C)c1NC(=O)N(C)C[C@H]1Oc2ccc(NC(=O)C3CCCCC3)cc2CC(=O)N([C@H](C)CO)C[C@@H]1C` gave Pf Dd2 growth 16.5, C diff HTS 0.6 and Tcruzi prolif -24.7.
COc1ccccc1NC(=O)N1C[C@@H]2[C@H](c3ccccc31)[C@@H](CO)N2C(=O)C1CC1 was read as Pf Dd2 growth 5.3, C diff HTS -1.3 and Tcruzi prolif 48.2.
COc1cccc(-c2ccc3c(c2)[C@H]2[C@H](CCN2C(=O)C2CC2)[C@@H](CO)N3)c1 was read as Pf Dd2 growth -26.3 and C diff HTS 8.4.
Screening COc1ccc(S(=O)(=O)N2CCC3(CC2)CN(Cc2ccncc2)[C@@H](CO)c2[nH]c4cc(OC)ccc4c23)cc1 returned Pf Dd2 growth -87.2* and C diff HTS -8.0.
For CC(C)C#Cc1ccc2c(c1)O[C@H](CN(C)C(=O)Cc1ccccn1)[C@H](C)CN([C@H](C)CO)S2(=O)=O the results were Pf Dd2 growth -22.4, C diff HTS 13.3 and Tcruzi prolif 33.3.
C[C@@H]1CN([C@@H](C)CO)C(=O)Cc2cc(NC(=O)NC3CCCCC3)ccc2O[C@H]1CN(C)C(=O)Nc1cccc2ccccc12 was read as Pf Dd2 growth -91.7*, C diff HTS -13.7 and Tcruzi prolif 3.4.
`O=C(Nc1ccc2c(c1)[C@H]1C[C@H](CC(=O)N3CCCCC3)O[C@H](CO)[C@H]1O2)C1CCC1` gave Pf Dd2 growth 2.1 and Tcruzi prolif 52.6.
`COc1ccc2c3c([nH]c2c1)[C@@H](CO)N(C(=O)Nc1cccc(F)c1)CC31CN(CC2CCOCC2)C1` gave Pf Dd2 growth -93.0* and C diff HTS 7.7.
`C[C@H]1CCCCO[C@@H](CN(C)C(=O)C2CCCCC2)[C@@H](C)CN([C@@H](C)CO)C(=O)c2cc(NC(=O)Cc3ccccc3)ccc2O1` gave Pf Dd2 growth -87.0*, C diff HTS 8.5 and Tcruzi prolif 61.1.
COc1ccc(-c2ccc([C@@H]3[C@H](CO)N4CCCCN(C(=O)c5ccc(F)cc5)C[C@@H]34)cc2)cc1 was read as Pf Dd2 growth -43.4, C diff HTS 3.6 and Tcruzi prolif 87.2.
`COc1ccc(S(=O)(=O)N(C)C[C@@H]2OCCCC[C@H](C)Oc3ccc(NC(=O)c4ccccc4)cc3C(=O)N([C@@H](C)CO)C[C@H]2C)cc1` gave Pf Dd2 growth -84.2*, C diff HTS 21.3 and Tcruzi prolif 64.0.
`CCC(=O)N(C)C[C@@H]1Oc2cc(C#Cc3ccncc3)ccc2S(=O)(=O)N([C@H](C)CO)C[C@H]1C` gave Pf Dd2 growth -7.4, C diff HTS 8.3 and Tcruzi prolif 47.2.
`O=C(C[C@@H]1CC[C@H]2[C@@H](COC[C@@H](O)CN2S(=O)(=O)c2ccc(F)cc2)O1)NCC1CCCCC1` gave C diff HTS 60.5 and Tcruzi prolif -8.4.
N#C[C@H]1[C@@H](c2ccc(C#Cc3ccccc3F)cc2)[C@@H](CO)N1C(=O)C1CCCCC1 was read as Pf Dd2 growth -92.6*, C diff HTS -8.2 and Tcruzi prolif 91.4.
`CCCNC(=O)N1CC2(CN(Cc3cccc(F)c3)C2)c2c([nH]c3cc(OC)ccc23)[C@@H]1CO` gave Pf Dd2 growth -58.1 and C diff HTS -20.0.
Screening CCCN(C)C[C@@H]1OCCCC[C@H](C)Oc2ccc(NS(=O)(=O)c3ccc(C)cc3)cc2C(=O)N([C@@H](C)CO)C[C@H]1C returned Pf Dd2 growth -93.9*, C diff HTS 13.0 and Tcruzi prolif 61.8.
COc1ccc(-c2ccc([C@@H]3[C@H]4CN(C(=O)C5CCCC5)CC(=O)N4[C@H]3CO)cc2)cc1 was read as Pf Dd2 growth -66.4 and C diff HTS -4.0.
N#C[C@H]1[C@H](c2ccccc2C2=CCCCC2)[C@H](CO)N1S(=O)(=O)c1cccc(F)c1 was read as Pf Dd2 growth -30.9 and C diff HTS 41.0.
Screening COc1ccc(S(=O)(=O)N(C)C[C@@H]2OCCCC[C@H](C)Oc3ccc(NC(=O)Nc4ccc(C(F)(F)F)cc4)cc3C(=O)N([C@@H](C)CO)C[C@H]2C)cc1 returned Pf Dd2 growth -86.0*, C diff HTS 5.6 and Tcruzi prolif 76.3.
`CCC(=O)N(C)C[C@@H]1Oc2ncc(C#CC(C)C)cc2C(=O)N([C@H](C)CO)C[C@@H]1C` gave Pf Dd2 growth -9.9 and C diff HTS 0.9.
Screening COc1ccc(S(=O)(=O)Nc2cccc3c2O[C@H](CN(C)CC2CC2)[C@@H](C)CN([C@@H](C)CO)C3=O)cc1 returned Pf Dd2 growth 33.4, C diff HTS -1.2 and Tcruzi prolif 32.2.
Screening C[C@H](CO)N1C[C@H](C)[C@H](CN(C)CC2CC2)Oc2c(NC(=O)CCCCCC(=O)Nc3ccccc3N)cccc2C1=O returned Pf Dd2 growth -43.6 and C diff HTS 4.5.
`CCCC(=O)Nc1ccc2c(c1)C(=O)N(C)[C@@H]1CC[C@@H](CC(=O)NCc3ccccc3F)O[C@@H]1CO2` gave Pf Dd2 growth 3.8, C diff HTS 1.3 and Tcruzi prolif -19.7.
`COc1ccc(S(=O)(=O)N2CC3(CN(Cc4ccncc4)[C@H](CO)c4[nH]c5cc(OC)ccc5c43)C2)cc1` gave Pf Dd2 growth -62.1 and C diff HTS -3.4.
For O=C(Cc1ccccc1)N1CC[C@@H]2[C@H]1c1cc(-c3ccccc3)ccc1N[C@@H]2CO the results were Pf Dd2 growth 10.7, C diff HTS 63.2 and Tcruzi prolif 79.7.
`COc1ccc(C#Cc2cccc(-c3nc(C(=O)Nc4ccc(-c5ccccc5)cc4)cc4c3[C@@H](CCO)N(S(=O)C(C)(C)C)C4)c2)cc1OC` (stereo partly specified) gave Pf Dd2 growth -88.9* and C diff HTS -2.8.
